Source: the supplement of paper PMC10077471
Whole data set: some 1,900 compounds, median “excess over highest single agent (ExcessHSA) synergy score, 6x6 matrix” near -83, cut for the lowest 2% near -370. This excerpt belongs to a sample that is enriched for the lowest values.

system: NCI-H446; experiment: excess over highest single agent (ExcessHSA) synergy score, 6x6 matrix; higher = less synergy (more negative = stronger synergy); conditions: 72 h; CellTiter-Glo viability

Row | SMILES | excess over highest single agent
1 | CO[C@H]1C(=O)[C@]2(C)[C@@H](OC)C[C@H]3OC[C@@]3(OC(C)=O)[C@H]2[C@H](OC(=O)c2ccccc2)[C@]2(O)C[C@H](OC(=O)[C@H](O)[C@@H](NC(=O)OC(C)(C)C)c3ccccc3)C(C)=C1C2(C)C + Cc1sc2c(c1C)C(c1ccc(Cl)cc1)=N[C@@H](CC(=O)OC(C)(C)C)c1nnc(C)n1-2 [NCGC00250412-19] | -412
2 | Cc1c(CCOc2ccc(C(=O)O)cc2)c2cc(Cl)ccc2n1C(c1ccccc1)c1ccccc1 + Cc1sc2c(c1C)C(c1ccc(Cl)cc1)=N[C@@H](CC(=O)OC(C)(C)C)c1nnc(C)n1-2 [NCGC00250412-19] | -12
3 | COc1cccc2c1C(=O)c1c(O)c3c(c(O)c1C2=O)C[C@@](O)(C(=O)CO)C[C@@H]3O[C@H]1C[C@H](N)[C@H](O)[C@H](C)O1 + Cc1sc2c(c1C)C(c1ccc(Cl)cc1)=N[C@@H](CC(=O)OC(C)(C)C)c1nnc(C)n1-2 [NCGC00250412-19] | -176
4 | CC(C)c1ccccc1Cc1cc(C(=O)Nc2ccc(S(=O)(=O)c3ccccc3C(C)(C)C)cc2)c(O)c(O)c1O + Cc1sc2c(c1C)C(c1ccc(Cl)cc1)=N[C@@H](CC(=O)OC(C)(C)C)c1nnc(C)n1-2 [NCGC00250412-19] | -282
5 | CS(=O)(=O)N1CCc2c(-c3cnc(N)nc3)nc(N3CCOCC3)nc21 + Cc1sc2c(c1C)C(c1ccc(Cl)cc1)=N[C@@H](CC(=O)OC(C)(C)C)c1nnc(C)n1-2 [NCGC00250412-19] | -391
6 | N=C1S/C(=C\c2ccc(-c3ccc4c(c3)C(=O)NC4=O)o2)C(=O)N1c1ccc(Br)cc1 + Cc1sc2c(c1C)C(c1ccc(Cl)cc1)=N[C@@H](CC(=O)OC(C)(C)C)c1nnc(C)n1-2 [NCGC00250412-19] | 122
7 | Clc1ccc(-c2nc3sccn3c2C=NOCc2ccc(Cl)c(Cl)c2)cc1 + Cc1sc2c(c1C)C(c1ccc(Cl)cc1)=N[C@@H](CC(=O)OC(C)(C)C)c1nnc(C)n1-2 [NCGC00250412-19] | -98.8
8 | CC(=O)O[C@@]12CO[C@@H]1C[C@H](O)[C@@]1(C)C(=O)[C@H](O)C3=C(C)[C@@H](OC(=O)[C@H](O)[C@@H](NC(=O)OC(C)(C)C)c4ccccc4)C[C@@](O)([C@@H](OC(=O)c4ccccc4)[C@H]21)C3(C)C + Cc1sc2c(c1C)C(c1ccc(Cl)cc1)=N[C@@H](CC(=O)OC(C)(C)C)c1nnc(C)n1-2 [NCGC00250412-19] | -135
9 | CN(C)CCN(C)C(=O)c1ccc(NC(=O)Nc2ccc(-c3nc(N4CCOCC4)c4ccn(CC(F)(F)F)c4n3)cc2)cc1 + Cc1sc2c(c1C)C(c1ccc(Cl)cc1)=N[C@@H](CC(=O)OC(C)(C)C)c1nnc(C)n1-2 [NCGC00250412-19] | -272
10 | Cc1nc(N)ncc1-c1nc(N2CCOCC2)c2sc(C(C)(C)O)cc2n1 + Cc1sc2c(c1C)C(c1ccc(Cl)cc1)=N[C@@H](CC(=O)OC(C)(C)C)c1nnc(C)n1-2 [NCGC00250412-19] | -337
11 | CN(C)c1ccc(C(=O)NCCCCCCC(=O)NO)cc1 + Cc1sc2c(c1C)C(c1ccc(Cl)cc1)=N[C@@H](CC(=O)OC(C)(C)C)c1nnc(C)n1-2 [NCGC00250412-19] | -250
12 | COc1cccc2c1C(=O)c1c(O)c3c(c(O)c1C2=O)C[C@@](O)(C(C)=O)C[C@@H]3O[C@H]1C[C@H](N)[C@H](O)[C@H](C)O1 + Cc1sc2c(c1C)C(c1ccc(Cl)cc1)=N[C@@H](CC(=O)OC(C)(C)C)c1nnc(C)n1-2 [NCGC00250412-19] | -304
13 | C[N+](C)([O-])CCNc1ccc(NCC[N+](C)(C)[O-])c2c1C(=O)c1c(O)ccc(O)c1C2=O + Cc1sc2c(c1C)C(c1ccc(Cl)cc1)=N[C@@H](CC(=O)OC(C)(C)C)c1nnc(C)n1-2 [NCGC00250412-19] | -286
14 | Nc1ccc(C(=O)c2cc3c(ccc4ccccc43)[nH]2)cc1 + Cc1sc2c(c1C)C(c1ccc(Cl)cc1)=N[C@@H](CC(=O)OC(C)(C)C)c1nnc(C)n1-2 [NCGC00250412-19] | -275
15 | COc1ccc(Nc2cc(-c3cnc(N)nc3)nc(N3CCOCC3)n2)cn1 + Cc1sc2c(c1C)C(c1ccc(Cl)cc1)=N[C@@H](CC(=O)OC(C)(C)C)c1nnc(C)n1-2 [NCGC00250412-19] | 3.49
16 | CC(C)=CC[C@@H](O)C1=CC(=O)c2c(O)ccc(O)c2C1=O + Cc1sc2c(c1C)C(c1ccc(Cl)cc1)=N[C@@H](CC(=O)OC(C)(C)C)c1nnc(C)n1-2 [NCGC00250412-19] | -344
17 | CC(=O)O[C@H]1C(=O)[C@@]2(C)[C@H]([C@H](OC(=O)c3ccccc3)[C@]3(O)C[C@H](OC(=O)[C@H](O)[C@@H](NC(=O)c4ccccc4)c4ccccc4)C(C)=C1C3(C)C)[C@]1(OC(C)=O)CO[C@@H]1C[C@@H]2O + Cc1sc2c(c1C)C(c1ccc(Cl)cc1)=N[C@@H](CC(=O)OC(C)(C)C)c1nnc(C)n1-2 [NCGC00250412-19] | -144
18 | Cc1ccccc1C(C(=O)NC1CCCCC1)N(C(=O)CNc1ccc(C#N)cc1)c1cccc(F)c1 (stereo unspecified) + Cc1sc2c(c1C)C(c1ccc(Cl)cc1)=N[C@@H](CC(=O)OC(C)(C)C)c1nnc(C)n1-2 [NCGC00250412-19] | -209
19 | CCOc1cc(/C=C2/C(=O)N(c3ccccc3)N=C2C)cc(Cl)c1OCC(=O)OC + Cc1sc2c(c1C)C(c1ccc(Cl)cc1)=N[C@@H](CC(=O)OC(C)(C)C)c1nnc(C)n1-2 [NCGC00250412-19] | 76.6
20 | COc1cccc2c1C(=O)c1c(O)c3c(c(O)c1C2=O)C[C@@](O)(C(=O)CO)C[C@@H]3O[C@H]1C[C@H](N)[C@@H](O)[C@H](C)O1 + Cc1sc2c(c1C)C(c1ccc(Cl)cc1)=N[C@@H](CC(=O)OC(C)(C)C)c1nnc(C)n1-2 [NCGC00250412-19] | -433
21 | O=C(O)C(=O)O.[NH-]C1CCCCC1[NH-].[Pt+2] (stereo unspecified) + Cc1sc2c(c1C)C(c1ccc(Cl)cc1)=N[C@@H](CC(=O)OC(C)(C)C)c1nnc(C)n1-2 [NCGC00250412-19] | -135
